Here are results for 40 compounds from PubChem BioAssay (Tox21).

Molecules are shown by their SMILES. Inconclusive results are not listed. Unmarked numbers belong to inactive results. Calls come from the whole dose curve; as a rule, active = well fitted cell-killing curve with a large enough effect in the repeat runs; inconclusive = weak or mixed curves, or effect the other way; inactive = no such curve, though single readings can be large or run the other way.
% is set by controls: 0 for no effect and ±100 for the full control effect.

The assay can be described thus: qHTS assay for small molecule activators of the heat shock response signaling pathway - cell viability counter screen (AID 743209). Note: nearly all actives have a fitted effect of over 50% in size. The following applies: HSE-bla HeLa viability, CellTiter-Glo luminescence, 5 h; series mostly up to 62.6 µM; activity change, negative = cytotoxicity: at the top concentration. The text has this:
U.S. Tox21 Program National Center for Advancing Translational Sciences [NCATS] NIH Chemical Genomics Center [NCGC] U.S. Environmental Protection Agency [EPA] National Institutes of Environmental Health Sciences [NIEHS] National Toxicology Program [NTP] U.S. Food and Drug Administration [FDA] Tox21 Assay Overview: Various chemicals, environmental and physiological stress conditions may lead to the activation of heat shock response/ unfolded protein response (HSR/UPR). There are three heat shock transcription factors (HSFs) (HSF-1, -2, and -4) mediating transcriptional regulation of the human HSR. To identify the compounds that activate HSR signaling, HSE-bla HeLa cell line (Invitrogen, Carlsbad, CA, USA) containing a beta-lactamase reporter gene under the control of the heat shock response elements was used to screen Tox21 10K compound library. The cytotoxicity of the Tox21 compound library against the HSE-bla HeLa cell line was tested in parallel by measuring the cell viability using CellTiter-Glo assay (Promega, Madison, WI) in the same wells.
Tox21 Assay Protocol Summary: The CellSensor HSE-bla HeLa cells (Invitrogen, Carlsbad, CA, USA) were dispensed at 1500 cells/6uL/well into 1536-well black wall/clear bottom plates using a Multidrop combi (Thermo Fisher Scientific, Waltham, MA) dispenser. After the assay plates were incubated at 37 C and 5% CO2 overnight, 23 nL of compounds dissolved in DMSO, positive controls or DMSO only was transferred to the assay plate by a Pintool station (Kalypsys, San Diego, CA). The plates were incubated at 37 C for 5 h. After 1 uL of LiveBLAzerTM B/G FRET substrate was added using a Flying Reagent Dispenser (FRD, Beckman Coulter, Indianapolis, IN, USA), the plates were incubated at room temperature for 2.5 h, and fluorescence intensity was measured by an Envision plate reader (PerkinElmer, Shelton, CT). For cell viability readout that measures cytotoxicity, 3 ul/well of CellTiter-Glo reagent was added into the assay plates using a FRD. After 30 min incubation at room temperature, the luminescence intensity in the plates was measured using a ViewLux (PerkinElmer) plate reader.
Consider `COc1ccc(C(=O)c2ccc(C)cc2)c(O)c1`, for which the “activity change, negative = cytotoxicity” value was 7.62% [at 81.1 µM]. For `O=P(c1ccccc1)(c1ccccc1)c1ccccc1`, the “activity change, negative = cytotoxicity” value was 2.87%. In the case of `O=C(O)c1ccncc1`, the “activity change, negative = cytotoxicity” value was -7.12% [at 81.1 µM]. For the compound `OCC(O)c1ccccc1` (stereo not given), the “activity change, negative = cytotoxicity” value was -4.96%. As for `O=c1[nH]nc(-c2ccc([N+](=O)[O-])o2)o1`, the “activity change, negative = cytotoxicity” value was 1.66%.

Consider `CCCCCCCCCCCCSC#N`, for which the “activity change, negative = cytotoxicity” value is -10.2%. In the case of `CCCCCCCCNC`, the “activity change, negative = cytotoxicity” value is -5.05%.

`O=c1c2ccccc2oc2ccccc12`: the “activity change, negative = cytotoxicity” value is -0.844%.

`C=C(C)C(=O)OCCCCCCCCCCOC(=O)C(=C)C`: the “activity change, negative = cytotoxicity” value was 0.266%. On to `O=C1c2ccccc2C(=O)c2c1ccc(O)c2O`, for which the “activity change, negative = cytotoxicity” value was -14.3%. Take `CCCCOc1ccc(N)cc1`: the “activity change, negative = cytotoxicity” value was -1.22%.

In the case of `O=S(=O)(O)c1cc(Cl)c(Cl)cc1Cl`, the “activity change, negative = cytotoxicity” value was -5.26%.

On to `Clc1nc2ccccc2nc1Cl`, for which the “activity change, negative = cytotoxicity” value is 4.65% [at 81.1 µM]. In the case of `CC(=O)Nc1ccccc1O`, the “activity change, negative = cytotoxicity” value was -3.04%. In the case of `CC(C)=CCC[C@H](C)CCO`, the “activity change, negative = cytotoxicity” value is 3.25%.

In the case of `Cc1c(Nc2ncccc2C(=O)O)cccc1C(F)(F)F`, the “activity change, negative = cytotoxicity” value was -4.6%. With `CC1(C)C(=O)NC(=O)N1CO`, the “activity change, negative = cytotoxicity” value was 3.12%. To `O=C(Nc1ccc2c(c1)Cc1ccccc1-2)C(F)(F)F` belongs -5.6%. To `CS(C)=O` belongs 3.61%. Under `CC(C)Cc1nccs1` stands 2.82% [at 81.1 µM]. Take `COc1ccc(/C=C/c2cc(OC)cc(=O)o2)cc1`: the “activity change, negative = cytotoxicity” value was 7.03%. `COC(=O)Cc1cccc2ccccc12`: the “activity change, negative = cytotoxicity” value was -0.67%.

On to `Clc1cccc(C(c2ccc3nc[nH]c3c2)n2ccnc2)c1` (stereo not given), for which the “activity change, negative = cytotoxicity” value was 4.46%.

For the compound `O=C1c2ccccc2C(=O)C1c1ccc2cc(S(=O)(=O)O)cc(S(=O)(=O)O)c2n1`, the “activity change, negative = cytotoxicity” value was -2.91% [at 81.1 µM]. To `COC(=O)C(C)(C)C` belongs -6.88% [at 81.1 µM]; to `CCCCCCCCCC(C)C=O` (stereo not given), -6.71%. To `Cc1cc(SC2=C(O)C[C@@](CCc3ccc(N)cc3)(C(C)C)OC2=O)c(C(C)(C)C)cc1CO` belongs -3.52%. Under `c1ccc(CN(Cc2ccccc2)Cc2ccccc2)cc1` stands -8.17%.

Regarding `CC1(C)CC(=O)CC(C)(C)N1`, the “activity change, negative = cytotoxicity” value was -4.37%.

`Cc1ccc(NC(=O)c2ccc(CN3CCN(C)CC3)cc2)cc1Nc1nccc(-c2cccnc2)n1`: the “activity change, negative = cytotoxicity” value was -2.41%.

As for `Cc1cc(C)n(CO)n1`, the “activity change, negative = cytotoxicity” value was 3.62%. Under `COc1ccc(/C=C/S(=O)(=O)NC(=O)c2ccc(C)cc2Cl)cc1` stands -7.03%. Consider `C=CC(O)CCCCC` (stereo not given), for which the “activity change, negative = cytotoxicity” value was 6.17%. Under `Cc1c(Cl)cccc1Nc1ccccc1C(=O)O` stands -4.73%; under `c1ccc(CCNc2nc(-c3ccccc3)cs2)cc1`, -17.6%.

For the compound `CCc1c(C)[nH]c2c1C(=O)C(CN1CCOCC1)CC2` (stereo not given), the “activity change, negative = cytotoxicity” value was 27.9%. Under `CC(C)CCCCCOC(=O)CS` stands -11.8%; under `CC(O)CN` (stereo not given), -5.53%; under `Nc1ncnc2c1ncn2[C@@H]1O[C@H](CO)[C@@H](O)[C@H]1O`, -0.982%. For the compound `Oc1ccc(CCNCCCCCCNCCc2ccccc2)cc1O`, the “activity change, negative = cytotoxicity” value was 16.7%.
